# Results published in PubChem BioAssay (NCI).
# This is part of a sample that, as a whole, favours compounds with a hit. Of some 83,000 tested, about 20% had one in any assay.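 Compound tested at a single concentration for 48 hours in 96-well plates; a percent growth value below 10 was scored as active.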 Values without a mark were called inactive. The source made the active and inactive calls.
# How the values were obtained:
# Assay in all cases: NCI-60 one-dose screen, 48 h (100 = growth as untreated, 0 = no growth, -100 = all killed)
# [1] = test system: DU-145 prostate; settings: 10 µM unless noted
# [2] = test system: K-562 leukemia; settings: 10 µM unless noted
# [3] = test system: MALME-3M melanoma; settings: 10 µM unless noted
# [4] = test system: MDA-MB-231 breast; settings: 10 µM unless noted
# [5] = test system: RXF 393 renal; settings: 10 µM unless noted
# [6] = test system: SF-268 CNS; settings: 10 µM unless noted
# [7] = test system: SF-295 CNS; settings: 10 µM unless noted
# [8] = test system: SF-539 CNS; settings: 10 µM unless noted
# [9] = test system: UACC-257 melanoma; settings: 10 µM
# [10] = test system: HCT-15 colon; settings: 10 µM unless noted
# [11] = test system: HT29 colon; settings: 10 µM unless noted
# [12] = test system: SNB-75 CNS; settings: 10 µM unless noted
# [13] = test system: SNB-19 CNS; settings: 10 µM unless noted
# [14] = test system: U251 CNS; settings: 10 µM unless noted
# [15] = test system: PC-3 prostate; settings: 10 µM unless noted
# [16] = test system: SK-MEL-5 melanoma; settings: 10 µM unless noted
# [17] = test system: UACC-62 melanoma; settings: 10 µM unless noted
# [18] = test system: LOX IMVI melanoma; settings: 10 µM unless noted
# [19] = test system: SK-MEL-28 melanoma; settings: 10 µM unless noted
SMILES,growth [1],growth [2],growth [3],growth [4],growth [5],growth [6],growth [7],growth [8],growth [9],growth [10],growth [11],growth [12],growth [13],growth [14],growth [15] [%],growth [16],growth [17],growth [18],growth [19]
Cc1ccc(S(=O)(=O)N/N=C/c2cn(-c3ccc(F)cc3)nc2-c2ccc(S(C)(=O)=O)cc2)cc1,114%,102%,71%,104%,117%,104%,103%,97.7%,99.3%,99.4%,105%,110%,97.1%,101%,95.4,102%,91.6%,100%,106%
O=c1oc2ccc(-c3ccc(F)cc3F)cc2c(=O)n1-c1cccc(C(F)(F)F)c1,15.6%,12.9%,-14.7% (active),-4.78% (active),-24.7% (active),16.1%,-17.3% (active),11.6%,-9.2% (active),9.93% (active),91.3%,15.5%,9.99% (active),10.2%,–,-72.4% (active),-6.07% (active),0.939% (active),23.4%
ClC(Cl)c1nc(-c2cccs2)n2nc(-c3ccccc3)cc2n1,-24.3% (active),27.9%,67.7%,-26.9% (active),-73.2% (active),6.38% (active),-27.6% (active),-44% (active),16.3%,0.506% (active),-3.99% (active),48%,-5.22% (active),-9.39% (active),–,89.8%,23.6%,83.5%,-45.9% (active)
Oc1ccc(CSc2nnc(-c3ccc(Oc4ccccc4)cc3)o2)c2cccnc12,45.6%,9.13% (active),70.8%,45.5%,60.6%,28.8%,1.44% (active),31.6%,45.1%,9.07% (active),94.4%,-25.3% (active),17.3%,-4.12% (active),20.4,16.6%,–,19.8%,52.2%
O=C(CSc1nnc(-c2ccc(Cl)cc2)n1-c1ccccc1)Nc1ccc(F)cc1,93%,92.4%,80.1%,49.4%,82.9%,79.7%,65.5%,60%,98.8%,94.6%,87%,117%,59.7%,6.66% (active),99.9,96.4%,82.4%,49.2%,95.8%
Cc1ccc(NC(=O)c2cccc(CN3CCN(C)CC3)c2)cc1Oc1ccc(-c2[nH]nc3ncnc(N)c23)cc1,81.9%,10.6%,49.2%,60.7%,23.3%,73.8%,78%,62%,75.4%,86.1%,5.69% (active),66.8%,81.9%,64.6%,72.9,76.7%,73%,29.9%,72.9%
NC(=O)c1c(NC(=O)c2cccc(C(F)(F)F)c2F)sc2c1CCC(=O)C2,89.1%,13.4%,19.4%,12.9%,-5.49% (active),21.6%,40%,0.149% (active),12.9%,7.63% (active),8.55% (active),40.2%,18%,15.9%,17.9,-3.83% (active),–,19.2%,33.9%
O=C(NCCCNc1cc(-c2cn(-c3ccccc3)nc2-c2cccc(O)c2)ccn1)Nc1ccc(F)cc1,31.4%,5.52% (active),-27.3% (active),0.136% (active),-34.9% (active),18%,-44.3% (active),6.41% (active),-51.9% (active),-11.7% (active),3.6% (active),6.84% (active),26.9%,3.22% (active),16,-55% (active),–,6.07% (active),-61.3% (active)
